Screens: PubChem, Broad Institute
NOMO-1 viab: NOMO-1 AML cell viability reduction, primary screen, STK33 inhibitor project, CellTiter-Glo luminescence. actives 7.5% (n = 37,000). inhibition, % (no concentration beside the values). AID 2330, 2010. NOMO-1 AML viability, 72 h; in the data active means inhibition above about 80%; inconclusive means no clear call, values can overlap the other calls
Shh pathway inh: Hedgehog pathway signaling inhibitors, primary screen, luminescence, Shh-LIGHT2 cells, Gli-luciferase | Shh-LIGHT2 Gli-luciferase reporter, 30 h | actives 2.1% (n = 22,000) | inhibition, % (test concentration not listed) | AID 2313, 2010;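 active means mean inhibition across valid replicates above about 65%, limit read from the data; inconclusive means mean under the limit, yet half or more replicates past it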;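 further: pathway switched on by Shh-conditioned medium diluted 1 in 25 in low serum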
PD-1 reversal: activators reversing PD-1 mediated T-cell inhibition, primary screen, luminescence, primary human CD4 T cells, PD-L1 beads; CellTiter-Glo 96 h; 29,000 tested, under 10 active; AID 2316, 2010; activation, % (concentration not given with the values); call rule not given here
Numbers stand for hits; – = inactive; ? = inconclusive; · = no result given. Sampled rows, rich in hits. Any-hit rate of the full collection: about 7.7%.

SMILES	NOMO-1 viab	Shh pathway inh	PD-1 reversal
C[C@H](CO)N1C[C@H](C)[C@H](CN(C)Cc2ccc3c(c2)OCO3)Oc2c(NC(=O)Nc3ccc(C(F)(F)F)cc3)cccc2C1=O	104	–	–
COC(=O)c1cc(NC(=O)CN(c2ccc(F)c(Cl)c2)S(C)(=O)=O)ccc1Cl	96	·	·
COc1ccc(CN(C)C[C@H]2Oc3c(NC(=O)Nc4ccc5c(c4)OCO5)cccc3C(=O)N([C@H](C)CO)C[C@@H]2C)cc1	–	–	·
C[C@@H]1CN([C@@H](C)CO)C(=O)c2cc(NC(=O)Nc3ccccc3)ccc2O[C@@H]1CN(C)Cc1ccc(Oc2ccccc2)cc1	117	·	–
C=C(C(=O)O)[C@@H]1CC[C@@]2(C)CC(=O)C=C(C)C2C1 (some centres not stated)	–	–	–
COc1ccc(OC)c(NC(=O)CSc2nnc(-c3ccc(Cl)cc3Cl)n2C)c1	–	·	·
C[C@@H]1CN([C@@H](C)CO)C(=O)c2cccc(NC(=O)CCCCCC(=O)Nc3ccccc3N)c2O[C@H]1CN(C)C	–	·	–
C=C1[C@@H](C2=CC(=O)OC2)CC[C@@]2(O)[C@@H]1CC1[C@H]2CC[C@@H]2C[C@@H](O[C@H]3O[C@@H](C)[C@@H](O[C@@H]4O[C@H](CO[C@@H]5O[C@H](CO)[C@@H](O)[C@H](O)[C@H]5O)[C@@H](O)[C@H](O)[C@H]4O)[C@H](OC)[C@H]3O)CC[C@]12C (some centres not stated)	·	–	·
Cc1ccc(S(=O)(=O)N2Cc3ccccc3C(C)CC23CCCCC3)cc1 (configuration not stated)	88.0	–	–
COc1ccc(/C=C/C(=O)OC2CCCCC2)cc1	95.2	–	–
C[C@@H]1CN([C@H](C)CO)C(=O)Cc2cc(NC(=O)Cc3cn(C)c4ccccc34)ccc2O[C@H]1CN(C)Cc1ccc(Cl)c(Cl)c1	115	–	–
Cc1nnc(SCC(=O)Nc2ccc(Br)cc2Cl)s1	–	·	·
COc1cc2c(cc1NC(=S)NCCc1ccc(OC)c(OC)c1)oc1ccccc12	–	·	–
CCC1(C)Cc2ccccc2-c2nc(NCCCO)n(-c3ccc(C)cc3)c(=O)c21 (configuration not stated)	–	·	–
O=C1c2c(O)ccc(O)c2C(=O)c2c(NCCNCCO)ccc(NCCNCCO)c21	120.1	–	·
C[C@H]1CN([C@@H](C)CO)C(=O)c2cc(NC(=O)Nc3ccc4c(c3)OCO4)ccc2O[C@H]1CN(C)Cc1ccc(C(=O)Nc2ccccc2N)cc1	–	·	–
COc1ccc(NC(=O)N(C)C[C@H]2Oc3ccc(NS(=O)(=O)c4cn(C)cn4)cc3CC(=O)N([C@H](C)CO)C[C@H]2C)cc1	–	–	–
CC(=O)Nc1ccc(OC(=O)CSc2nc3ccccc3s2)cc1	–	·	–
O=C(CSc1ncnc2scc(-c3ccccc3)c12)c1ccccc1	–	·	–
Cc1ccc(N(C(C)C(N)=O)S(C)(=O)=O)cc1C (configuration not stated)	–	·	–
C[C@H]1CN([C@@H](C)CO)C(=O)c2cc(NC(=O)C3CCCCC3)ccc2O[C@@H]1CN(C)Cc1ccc(-c2ccccc2)cc1	100.2	–	–
Cc1ccc(C)c(C(Nc2ccccn2)c2cc(Cl)c3cccnc3c2O)c1 (configuration not stated)	113	·	–
CCC(C)c1cnc(Cc2ccccc2)c(=O)[nH]1 (configuration not stated)	–	–	–
C[C@H](CO)N1C[C@H](C)[C@@H](CN(C)Cc2ccc(Oc3ccccc3)cc2)Oc2ccc(NC(=O)Nc3ccccc3)cc2C1=O	?	·	–
CC(C)=CCc1c(O)ccc2ccc(=O)oc12	–	–	–
SMILES	NOMO-1 viab	Shh pathway inh	PD-1 reversal
C[C@@H]1CN([C@@H](C)CO)C(=O)c2cc(NS(=O)(=O)c3ccc(F)cc3)ccc2O[C@@H]1CN(C)Cc1ccc(C(=O)Nc2ccccc2N)cc1	110	·	–
Cc1ccc(NC(=O)CSc2ncccn2)cc1Cl	–	·	·
CNC(=O)NC(=O)CSc1nnc(-c2ccco2)o1	–	–	–
C[C@H]1CN([C@@H](C)CO)C(=O)Cc2cc(NC(=O)Nc3ccc(F)cc3)ccc2O[C@H]1CN(C)CC1CCCCC1	105	–	–
CC(=O)O[C@@H]1CC2C(C)(C)CCC[C@]2(CO)C2=C1C(=O)C(C(C)C)C(=O)C2=O (some centres not stated)	–	–	–
Cc1noc(C)c1NC(=O)Nc1ccc2c(c1)CC(=O)N([C@H](C)CO)C[C@@H](C)[C@@H](CN(C)Cc1ccc(-c3ccccc3)cc1)O2	–	–	–
CC(C)Cc1c(O)nc(SCC(=O)NC(C)(C)C)[nH]c1=O	–	–	–
C[C@H](CO)N1C[C@H](C)[C@H](CN(C)Cc2ccc(Oc3ccccc3)cc2)Oc2ccc(NS(=O)(=O)c3cccs3)cc2CC1=O	–	–	–
Cc1ccc(NC(=O)COc2ccccc2Cl)c([N+](=O)[O-])c1	–	·	·
O=c1c2ccccc2nc(SCc2ccc3c(c2)OCO3)n1-c1ccccc1	–	·	–
C=C(C)C(=O)O[C@H]1[C@H]2C(=C)C(=O)O[C@@H]2C[C@@H](C)[C@@H]2O[C@@H]2C(=O)[C@](C)(O)[C@@H]1OC(C)=O	122	85	–
C[C@H](CO)N1C[C@H](C)[C@H](CN(C)CC2CCCCC2)Oc2ccc(NC(=O)Nc3cccc4ccccc34)cc2CC1=O	99	–	·
O=C(NCc1ccccn1)C(=O)Nc1ccccc1F	–	·	–
O=C1NCC2(CCN(CCc3ccccc3)CC2)O1	–	–	·
C[C@@H]1CN([C@@H](C)CO)C(=O)c2cccc(NS(=O)(=O)c3ccc(Cl)cc3)c2O[C@@H]1CN(C)Cc1ccc(C(=O)Nc2ccccc2N)cc1	128	·	–
C=C[C@@]12COC(=O)C(=C)C1[C@@H](O)[C@H](C(=C)C(=O)OC)[C@@H](OC(=O)C(=C)CO)C2 (some centres not stated)	116	–	–
C[C@H](CO)N1C[C@H](C)[C@@H](CN(C)CC2CC2)Oc2c(NC(=O)CCCCCC(=O)Nc3ccccc3N)cccc2C1=O	121.1	·	–
CC1(C)Cc2nc3sc4c(SCC(=O)NCc5ccco5)ncnc4c3cc2CO1	127.2	·	–
CC(=O)c1ccc(NC(=O)CSc2nnc(N)s2)cc1	–	·	–
COc1ccc(NC(=O)Nc2cccc3c2O[C@@H](CN(C)Cc2ccc(Oc4ccccc4)cc2)[C@@H](C)CN([C@@H](C)CO)C3=O)cc1	–	–	–
CSc1ccc(C(Nc2ccccn2)c2cc(Cl)c3cccnc3c2O)cc1 (configuration not stated)	112	·	–
CSc1nc(-c2cccnc2)nc(-c2ccc(OC(F)(F)F)cc2)c1C#N	–	–	–
O=C(NCCO)c1cc2ccccc2oc1=O	–	·	–
C[C@@H]1CN([C@H](C)CO)C(=O)c2cc(NC(=O)Cc3cn(C)c4ccccc34)ccc2O[C@H]1CN(C)C(=O)Nc1cccc2ccccc12	–	·	–
COc1ccc2c(c1)O[C@@H]1COc3cc(OC)c(OC)cc3[C@@H]1C2=O	–	–	·
CC(=O)NC(c1ccccc1)c1ccccc1	–	–	–
